The values below come from PMC4336329 (PLoS ONE, 2015).

The whole screen tested about 310,000 compounds, of which about 14,000 (4.5%) showed an effect of 50% or more. Effects have a minus sign here. Only a selection was taken, and strong results are over-represented in it overall.
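Further: peak tail current of the secondary pulse compared with the same well before compound.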

This experiment deals with human ether-à-go-go-related gene (hERG) potassium channel (human, UniProt Q12809). Description: primary screen, population patch clamp on CHO cells stably expressing hERG; higher = less effect of the substance.
Chain of human ether-à-go-go-related gene (hERG) potassium channel (Q12809 whole entry, looked up): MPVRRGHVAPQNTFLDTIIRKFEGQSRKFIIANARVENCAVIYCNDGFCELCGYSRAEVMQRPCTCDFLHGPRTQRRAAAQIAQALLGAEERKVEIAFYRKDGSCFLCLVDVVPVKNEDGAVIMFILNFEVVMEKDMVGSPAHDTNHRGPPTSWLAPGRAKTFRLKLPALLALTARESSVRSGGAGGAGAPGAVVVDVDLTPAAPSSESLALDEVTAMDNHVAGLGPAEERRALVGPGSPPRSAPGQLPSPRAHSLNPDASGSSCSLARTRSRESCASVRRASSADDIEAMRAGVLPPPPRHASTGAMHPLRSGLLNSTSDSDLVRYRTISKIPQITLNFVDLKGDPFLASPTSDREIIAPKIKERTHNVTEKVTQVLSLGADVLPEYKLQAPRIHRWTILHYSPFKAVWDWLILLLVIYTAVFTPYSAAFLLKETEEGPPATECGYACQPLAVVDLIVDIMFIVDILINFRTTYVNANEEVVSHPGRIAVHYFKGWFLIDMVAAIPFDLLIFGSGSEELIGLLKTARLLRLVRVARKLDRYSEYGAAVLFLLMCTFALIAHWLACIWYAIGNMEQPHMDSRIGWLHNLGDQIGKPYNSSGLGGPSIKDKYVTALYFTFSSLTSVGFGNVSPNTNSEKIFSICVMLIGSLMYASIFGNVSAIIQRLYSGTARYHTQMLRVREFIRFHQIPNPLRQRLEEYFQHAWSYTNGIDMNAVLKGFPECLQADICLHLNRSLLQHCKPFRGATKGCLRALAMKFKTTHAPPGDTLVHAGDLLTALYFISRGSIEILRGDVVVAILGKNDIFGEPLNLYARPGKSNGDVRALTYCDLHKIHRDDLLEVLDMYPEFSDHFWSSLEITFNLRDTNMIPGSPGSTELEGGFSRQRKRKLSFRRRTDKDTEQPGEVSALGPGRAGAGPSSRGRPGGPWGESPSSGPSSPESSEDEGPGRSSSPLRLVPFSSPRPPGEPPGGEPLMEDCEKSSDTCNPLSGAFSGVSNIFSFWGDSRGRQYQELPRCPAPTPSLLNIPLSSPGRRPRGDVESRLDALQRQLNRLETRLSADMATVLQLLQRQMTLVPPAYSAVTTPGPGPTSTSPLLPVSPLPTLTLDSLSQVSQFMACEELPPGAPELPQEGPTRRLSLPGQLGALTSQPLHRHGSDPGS
As to `Cc1ccsc1-c1nc(CSCC(=O)N2CCN(c3ccccc3)CC2)c(C)o1`, the “hERG current change (%, negative = inhibition) at 10uM” value was -21.1%.

`CCCOc1ccc(/C=C2\SC(N)=NC2=O)cc1OC`: the “hERG current change (%, negative = inhibition) at 10uM” value worked out at 3.66%.

On to `Cc1ccc(O)c(-c2cc(C(=O)Nc3c(C)n(C)n(-c4ccccc4)c3=O)[nH]n2)c1`, for which the “hERG current change (%, negative = inhibition) at 10uM” value worked out at 8.4%.

Consider `COc1cc(Cl)c(C)cc1NC(=O)CSc1nnc(-c2ccccn2)n1Cc1ccco1`, for which the “hERG current change (%, negative = inhibition) at 10uM” value came to -29.5%.

Take `O=C(CCC(=O)N1CCOc2ccc(Cl)cc21)NCCCN1CCN(Cc2ccccc2)CC1`: the “hERG current change (%, negative = inhibition) at 10uM” value is -73.2%.

Consider `O=C1c2ccccc2-c2onc3c(N4CCN(CCO)CC4)cc(N4CCN(C(=O)c5ccco5)CC4)c1c23`, for which the “hERG current change (%, negative = inhibition) at 10uM” value is -22.1%.

In the case of `CCCCN(C(=O)CN1CC(C)OC(C)C1)c1c(N)n(CC(C)C)c(=O)[nH]c1=O` (stereo not shown), the “hERG current change (%, negative = inhibition) at 10uM” value is recorded as 9.06%.

As for `COc1ccc(CCNC(=O)CCCCCN2C(=O)c3ccccc3C2=O)cc1`, the “hERG current change (%, negative = inhibition) at 10uM” value is listed as -28.6%.

For the compound `CC1(C)COC(Nc2ccc(Cl)cc2)=N1`, the “hERG current change (%, negative = inhibition) at 10uM” value is listed as -35.8%.

As for `COc1ccc(C2C(CN3CCOCC3)C(=O)N2c2ccccc2)cc1` (stereo not shown), the “hERG current change (%, negative = inhibition) at 10uM” value is listed as 9.52%.

For `COc1ccc(/C=C/C(=O)NC(=S)N2C[C@H]3C[C@H](C2)c2cccc(=O)n2C3)cc1`, the “hERG current change (%, negative = inhibition) at 10uM” value was -18.2%.

As to `C/C(=N/OC(=O)c1ccc(C)cc1)c1ccc(N2C(=O)C3CCCCC3C2=O)cc1` (stereo not shown), the “hERG current change (%, negative = inhibition) at 10uM” value came to 16%.

Take `COCCn1c(SCC(=O)Nc2ccc(S(=O)(=O)N3CCOCC3)cc2)nc2ccccc21`: the “hERG current change (%, negative = inhibition) at 10uM” value was -58.8%.

As for `CCOC(=O)C1(Cc2ccc(Cl)cc2)CCN(C(=O)c2cnc(C)cn2)CC1`, the “hERG current change (%, negative = inhibition) at 10uM” value is listed as -57.1%.

Consider `CCN(CC)C(=O)Cn1cc(C(=O)C(=O)N2CCN(c3ccc(OC)cc3)CC2)c2ccccc21`, for which the “hERG current change (%, negative = inhibition) at 10uM” value was determined as 16.1%.

Turning to `O=C(NCC(c1cccs1)N1CCOCC1)c1cc(S(=O)(=O)N2CCOCC2)c(Cl)cc1Cl` (stereo not shown), the “hERG current change (%, negative = inhibition) at 10uM” value is listed as -9.54%.

For `CCc1cccc(C)c1NC(=O)CN(C)S(=O)(=O)c1ccc(-c2ccc(=O)[nH]n2)s1`, the “hERG current change (%, negative = inhibition) at 10uM” value is given as -55.3%.

As for `Cc1ccc(S(=O)(=O)N(C)C)cc1NC(=O)C(C)OC(=O)c1ccc2ccccc2n1` (stereo not shown), the “hERG current change (%, negative = inhibition) at 10uM” value is -26.8%.

Consider `Cc1ccc(CN(C(=O)COc2ccc(Br)cc2)C2CCS(=O)(=O)C2)o1` (stereo not shown), for which the “hERG current change (%, negative = inhibition) at 10uM” value is given as -33.5%.

With `CC1=C(C(=O)OCCc2ccccc2)C(c2ccsc2)NC(=O)N1C` (stereo not shown), the “hERG current change (%, negative = inhibition) at 10uM” value amounted to -10.9%.

Consider `CN1CCN(c2nc3c(c(=O)[nH]c(=O)n3C)n2Cc2ccc(Cl)cc2)CC1`, for which the “hERG current change (%, negative = inhibition) at 10uM” value is listed as -15.5%.

As for `CCOC(=O)c1ccc2nc(C)cc(Nc3cccc(C(=O)O)c3)c2c1`, the “hERG current change (%, negative = inhibition) at 10uM” value is 5.41%.

For the compound `O=C(Nc1ccc(S(=O)(=O)N2CCCC2)cc1)c1ccc2c(=O)n3c(nc2c1)CCCCC3`, the “hERG current change (%, negative = inhibition) at 10uM” value is given as 9.23%.

For `COc1ccccc1NC(=O)CN(Cc1ccco1)C(=O)c1cncc(Br)c1`, the “hERG current change (%, negative = inhibition) at 10uM” value is on record as -22.4%.

Regarding `CCCn1c(C)c(C(=O)OCC)c(O)c(-c2ccccc2)c1=O`, the “hERG current change (%, negative = inhibition) at 10uM” value is on record as 19.5%.

In the case of `CC(C)CCN1CC(C(=O)N2CCN(c3ccc(F)cc3)CC2)CC1=O` (stereo not shown), the “hERG current change (%, negative = inhibition) at 10uM” value came out at -25.4%.

For `O=C(Nc1ccc(N2CCCCCC2)cc1)c1ccc[nH]1`, the “hERG current change (%, negative = inhibition) at 10uM” value is -15.6%.

For `O=C(COC(=O)c1cccnc1Cl)Nc1cc(S(=O)(=O)N2CCCCC2)ccc1Cl`, the “hERG current change (%, negative = inhibition) at 10uM” value is listed as -18.9%.

As for `Cc1cc(C)c2[nH]c(C(=O)N3CCC(n4nccc4NC(=O)C4CC4)CC3)c(C)c2c1`, the “hERG current change (%, negative = inhibition) at 10uM” value was -44.6%.

For the compound `CN1CCN(c2ccc(NC(=O)c3ccc(Cl)cc3)cn2)CC1`, the “hERG current change (%, negative = inhibition) at 10uM” value is on record as -53.1%.

Consider `Cc1c(C(=O)N2CCN(c3ncccn3)CC2)oc2ccc(Cl)cc12`, for which the “hERG current change (%, negative = inhibition) at 10uM” value is on record as -23.3%.

For the compound `Nn1c(SCC(=O)N2CCN(S(=O)(=O)c3ccccc3)CC2)nnc1-c1cccs1`, the “hERG current change (%, negative = inhibition) at 10uM” value is on record as -10.1%.

Turning to `Cc1nc2ccsc2c(=O)n1-c1cccc(Cl)c1`, the “hERG current change (%, negative = inhibition) at 10uM” value is on record as 14.4%.

With `CCCCCN(C(=O)CCC(=O)OCC(=O)c1ccc(C(C)CC)cc1)c1c(N)n(CCCC)c(=O)[nH]c1=O` (stereo not shown), the “hERG current change (%, negative = inhibition) at 10uM” value was determined as 8.1%.

As to `CCCc1[nH]n(-c2nc3ccccc3s2)c(=O)c1C=NCCN1CCOCC1`, the “hERG current change (%, negative = inhibition) at 10uM” value was -34.5%.

Consider `CC(=O)c1ccc(OCC(O)CN2CCCC(C)C2)cc1.Cl` (stereo not shown), for which the “hERG current change (%, negative = inhibition) at 10uM” value was -1.2%.

Take `O=C(NNC(=O)c1ccccc1Br)c1cccc(Cl)c1`: the “hERG current change (%, negative = inhibition) at 10uM” value is -7.94%.

For `C=CCSc1nc(N)c(C#N)c(-c2ccc(C)cc2)c1C#N`, the “hERG current change (%, negative = inhibition) at 10uM” value was found to be 4.13%.

Regarding `Cc1c(/C=N/O)c2ccccc2n1C`, the “hERG current change (%, negative = inhibition) at 10uM” value is 5.39%.

In the case of `Cc1cc(Cl)c(OCCOCCN2CCC(C)CC2)c(Br)c1.O=C(O)C(=O)O`, the “hERG current change (%, negative = inhibition) at 10uM” value is given as -57.6%.

For the compound `COc1cc(C#N)ccc1OCC(=O)Nc1ccc(C)c(S(=O)(=O)N2CCOCC2)c1`, the “hERG current change (%, negative = inhibition) at 10uM” value turned out to be -36.1%.

In the case of `Cc1ccc(C2CCN(C(=S)NC3CCCCC3)C2)cc1` (stereo not shown), the “hERG current change (%, negative = inhibition) at 10uM” value is listed as -5.82%.

For `COc1ccc(N2CCN(CC(O)COC(C)(C)C)CC2)cc1.O=C(O)C(=O)O` (stereo not shown), the “hERG current change (%, negative = inhibition) at 10uM” value is reported as 10.2%.

Turning to `CCN1CCN(C2=C(NS(=O)(=O)c3ccc(Br)cc3)C(=O)c3ccccc3C2=O)CC1`, the “hERG current change (%, negative = inhibition) at 10uM” value is -61.5%.

Take `COc1ccc(CNc2nc(SCC(=O)NCc3ccco3)nc3ccccc23)cc1`: the “hERG current change (%, negative = inhibition) at 10uM” value is given as -68.9%.

In the case of `CCOC(=O)c1[nH]c2ccc(OCC)cc2c1NC(=O)CN1CCCC(C)C1` (stereo not shown), the “hERG current change (%, negative = inhibition) at 10uM” value was -18.3%.

In the case of `COc1cc(C)ccc1OCc1cc(C(=O)NCCN2CCOCC2)no1`, the “hERG current change (%, negative = inhibition) at 10uM” value is listed as 2.08%.

Turning to `COc1ccc(N2CCN(C(=O)CSc3ccc([N+](=O)[O-])cc3)CC2)cc1`, the “hERG current change (%, negative = inhibition) at 10uM” value is given as -68.4%.

`FC(F)(F)c1cccc(CN2CCCCCC2)c1`: the “hERG current change (%, negative = inhibition) at 10uM” value is 2.33%.

`O=C(NCc1ccccc1OC(F)(F)F)C1CCC(=O)N(Cc2cccc(F)c2)C1` (stereo not shown): the “hERG current change (%, negative = inhibition) at 10uM” value is listed as -12.4%.

With `NC(=O)C1CCN(CC(=O)Nc2ccccc2Sc2ccc(Cl)cc2)CC1`, the “hERG current change (%, negative = inhibition) at 10uM” value was -53.7%.

For `CCN(CC)CCCN1CC(=O)N2[C@@H](Cc3c([nH]c4ccccc34)C2(C)C)C1=O`, the “hERG current change (%, negative = inhibition) at 10uM” value is on record as 1.24%.

`COc1ccc(-c2csc(NC(=O)CSc3nc(C)nc4sc(C(=O)O)c(C)c34)n2)cc1`: the “hERG current change (%, negative = inhibition) at 10uM” value was 11.9%.

For `O=C(COC(=O)c1cc2c(s1)CCCC2)NCc1ccccc1Cl`, the “hERG current change (%, negative = inhibition) at 10uM” value is on record as 1.44%.

Regarding `CCCCCCCNC(=O)C1(CC2CC(c3ccc(Cl)cc3)=NO2)CCN(C(=O)OC(C)(C)C)CC1` (stereo not shown), the “hERG current change (%, negative = inhibition) at 10uM” value was 21.1%.
